Values joined by “and” are separate entries in the source; they are usually repeats but may differ in a detail not shown here. Equal entries are not always repeated. A number with no mark means an inactive call. Inconclusive results are not listed. A call without a number means that no potency is given here. Active and inactive are the calls of the source. Unless noted, calls follow the shape of the dose curve; as a rule, active = well fitted curve in the direction sought with a large enough effect in the repeat runs; inconclusive = weak or mixed curves; inactive = no such curve, though single readings can be large; an effect the other way counts as inactive or inconclusive.
What was measured:
[1] = qHTS assay for small molecule agonists of the p53 signaling pathway (AID 651631; calls by dose curve; also: nearly all actives have a fitted effect of over 15% in size; also: potency is read from the fitted curve at half-maximal effect)
Outline: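 Agonist mode screen using a stably integrated beta-lactamase gene under p53 response elements in HCT-116 cells. Compound exposure lasts 16 h at 37 °C; fluorescence intensity is measured following 2 h FRET substrate loading.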

[2] = qHTS assay for small molecule agonists of the p53 signaling pathway - cell viability (AID 651633; calls by dose curve; also: nearly all actives have a fitted effect of over 30% in size; also: potency is read from the fitted curve at half-maximal effect)
Outline: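 Viability counter-read: CellTiter-Glo luminescence (30 min, room temperature) in the same p53RE-bla plates. These plates had been exposed to compounds for 16 h at 37 C.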

[3] = qHTS assay for small molecules that induce genotoxicity in human embryonic kidney cells expressing luciferase-tagged ATAD5 - cell viability (AID 651634; calls by dose curve; also: nearly all actives have a fitted effect of over 25% in size; also: potency is read from the fitted curve at half-maximal effect)
Outline: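 HEK293T ATAD5-luc cells, 2,000/well; compound 15.5 hr, 37C/5% CO2; CellTiter-Fluor 30 min, 37C; fluorescence read.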

[4] = qHTS assay for small molecule disruptors of the mitochondrial membrane potential - cell viability (AID 720634; calls by dose curve;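 also: human HepG2 liver cancer cells; nearly all actives have a fitted effect of over 20% in size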)
Outline: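 Luminescence from CellTiter-Glo (ATP content) gave viability in HepG2 cells, read in the same wells as the MMP dye assay after 1 hr compound exposure at 37 C.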

[5] = qHTS assay for small molecule disruptors of the mitochondrial membrane potential (AID 720635); also: potency is read from the fitted curve at half-maximal effect
Outline: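 Mitochondrial membrane potential tracked with Mito-MPS dye, red aggregates (ex 540/em 590 nm) against green monomers (ex 490/em 535 nm). Compound treatment 1 hr at 37C, dye 30 min in HepG2.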

[6] = qHTS assay to test for compound auto fluorescence at 590 nm (red) in HepG2 cells (AID 720674)
Outline: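 We screened compounds on adherent HepG2 cells, incubating them for an hour at 37 C in 5% CO2 before reading emission at 590 nm under 540 nm excitation; values reflect equivalence to Rose Bengal sodium fluorescence.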

[7] = qHTS assay to test for compound auto fluorescence at 535 nm (green) in HepG2 cells (AID 720675)
[8] = qHTS assay to test for compound auto fluorescence at 460 nm (blue) in HEK293 cells (AID 720678)
Outline: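 Blue read-out at excitation 405 nm and emission 460 nm follows overnight compound exposure of HEK293 cells at 37C in 5% CO2. Activity is given as auto fluorescence equivalency to triamterene.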

[9] = qHTS assay to test for compound auto fluorescence at 590 nm (red) in HEK293 cells (AID 720679)
Outline: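 Red channel, Ex/Em 540/590nm; signal expressed as equivalency to Rose Bengal sodium. HEK293, 2,000 cells/well, 10% dialyzed FBS; 23 nL compound pinned after 4-5 hr attachment; overnight 37C/5% CO2 before reading.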

[10] = qHTS assay to test for compound auto fluorescence at 535 nm (green) in HEK293 cells (AID 720680)
[11] = qHTS assay to test for compound auto fluorescence at 460 nm (blue) in HEK293 cell free culture (AID 720681)
Outline: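 Blue fluorescence (Ex 405/Em 460 nm, triamterene-equivalent) was read immediately after pin transfer of compound or DMSO into medium (DMEM, 10% FBS) without cells.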

[12] = qHTS assay to test for compound auto fluorescence at 535 nm (green) in HEK293 cell free culture (AID 720682)
Outline: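 No cells present: wells hold DMEM supplemented with 10% FBS, into which compound or vehicle is pinned. Green emission is then recorded (485 nm excitation, 535 nm emission) and scaled to fluorescein.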

[13] = qHTS assay to test for compound auto fluorescence at 590 nm (red) in HEK293 cell free culture (AID 720683)
Outline: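 Red-channel autofluorescence of compounds in culture medium (DMEM, 10% FBS), no cells, measured at 540/590 nm. Rose Bengal sodium is the reference fluorophore for equivalence.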

[14] = qHTS assay to test for compound auto fluorescence at 460 nm (blue) in HepG2 cell free culture (AID 720685)
Outline: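 Cell-free plates of MEM plus 10% FBS received 23 nL compound or DMSO vehicle; blue-channel (405/460 nm) intensity scored against triamterene as reference fluorophore.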

[15] = qHTS assay to test for compound auto fluorescence at 535 nm (green) in HepG2 cell free culture (AID 720686)
[16] = qHTS assay to test for compound auto fluorescence at 460 nm (blue) in HepG2 cells (AID 720687)
Outline: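 Blue-channel autofluorescence (Ex/Em 405/460 nm, triamterene-equivalent) was measured after 1 hr compound exposure at 37 C, 5% CO2. Cells were HepG2, plated overnight at 37 C in MEM plus 10% FBS.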

[17] = qHTS assay to test for compound auto fluorescence at 590 nm (red) in HepG2 cell free culture (AID 720684)
Outline: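 Cell-free; medium MEM + 10% FBS; compound or DMSO added by pintool; read Ex 540/Em 590 nm; Rose Bengal sodium as red reference fluorophore.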

[18] = target: Glucocorticoid receptor (Homo sapiens) (UniProt P04150); assay: qHTS assay to identify small molecule agonists of the glucocorticoid receptor (GR) signaling pathway (AID 720691; active = well fitted activation curve with a large enough effect in the signal ratio in the repeat runs, not every such curve was filed as active; the % refers to the signal ratio); details: GR-bla HeLa, beta-lactamase reporter ratio, 18 h; activation: at 62.4 µM (top of the series) unless noted
Outline: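 HeLa GR-bla reporter line; cells pre-incubated 4 h, compound in DMSO 18 h at 37 C; LiveBLAzer B/G FRET substrate 2 h RT; fluorescence intensity read-out.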

[19] = target: Glucocorticoid receptor (Homo sapiens) (UniProt P04150); assay: qHTS assay to identify small molecule antagonists of the glucocorticoid receptor (GR) signaling pathway (AID 720692; active = well fitted inhibition curve with a large enough effect in the signal ratio in the repeat runs, not every such curve was filed as active; the % refers to the signal ratio)
Outline: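 Read-out: beta-lactamase FRET substrate fluorescence, 2 h at room temperature, in HeLa cells stably carrying a GRE-driven bla reporter. Compounds were co-incubated with 5 nM dexamethasone agonist (final) for 18 h at 37 C.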

[20] = qHTS assay for small molecules that induce genotoxicity in human embryonic kidney cells expressing luciferase-tagged ATAD5 (AID 651632); also: nearly all actives have a fitted effect of over 15% in size
Outline: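 Luminescence read-out: after 16 hr compound exposure at 37C, ATAD5-luciferase HEK293T cells received Amplite, 30 min RT, then CCD imaging. A rise in signal marks genotoxic stress.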

Glucocorticoid receptor (Homo sapiens), sequence (P04150 whole entry, looked up): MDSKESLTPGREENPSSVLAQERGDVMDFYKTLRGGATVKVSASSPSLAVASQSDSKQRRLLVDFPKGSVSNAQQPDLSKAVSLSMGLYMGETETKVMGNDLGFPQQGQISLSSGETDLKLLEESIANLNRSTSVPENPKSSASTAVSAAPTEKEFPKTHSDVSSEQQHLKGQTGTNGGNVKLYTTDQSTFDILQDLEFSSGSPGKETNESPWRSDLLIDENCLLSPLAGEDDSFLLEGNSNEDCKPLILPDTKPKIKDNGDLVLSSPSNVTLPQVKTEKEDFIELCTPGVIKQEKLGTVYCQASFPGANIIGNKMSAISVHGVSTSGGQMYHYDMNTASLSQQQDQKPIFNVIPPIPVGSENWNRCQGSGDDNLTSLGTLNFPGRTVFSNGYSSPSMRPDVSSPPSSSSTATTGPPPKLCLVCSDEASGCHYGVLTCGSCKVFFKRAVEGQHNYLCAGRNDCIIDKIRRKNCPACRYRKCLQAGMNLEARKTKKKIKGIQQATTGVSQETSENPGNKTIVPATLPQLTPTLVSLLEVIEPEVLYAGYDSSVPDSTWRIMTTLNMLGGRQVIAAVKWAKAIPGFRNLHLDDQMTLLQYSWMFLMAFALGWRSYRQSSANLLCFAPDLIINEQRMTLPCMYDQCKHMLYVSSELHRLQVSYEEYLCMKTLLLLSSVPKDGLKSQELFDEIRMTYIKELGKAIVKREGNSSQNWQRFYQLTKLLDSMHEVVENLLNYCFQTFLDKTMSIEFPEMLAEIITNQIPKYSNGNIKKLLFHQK

SMILES | Potency [1] | Potency [2] | Potency [3] | Potency [4] | Potency [5] | Potency [6] | Potency [7] | outcome [8] | Potency [9] | outcome [10] | outcome [11] | outcome [12] | Potency [13] | outcome [14] | Potency [15] | outcome [16] | Potency [17] | Potency [18] | Potency [19] | Potency [20]
CCOc1ccc(O)cc1 | inactive | inactive | inactive | inactive | inactive | inactive | inactive | inactive | inactive | inactive | inactive | inactive | inactive | inactive | inactive | inactive | – | – | – | –
CCOCC(O)COc1ccc(NC(=O)CC[S+](C)C)cc1 (configuration not stated) | inactive | inactive | inactive | inactive | – | inactive | – | inactive | inactive | inactive | inactive | – | inactive | inactive | inactive | inactive | inactive | inactive | inactive | –
N=c1ccn2c(n1)O[C@H]1[C@H](O)[C@@H](CO)O[C@H]12 | 1.5 µM (active) and 1.72 µM (active) | inactive | – | inactive | inactive | – | inactive | inactive | inactive | inactive | inactive | – | inactive | inactive | inactive | inactive | – | – | inactive | inactive
O=C(O)c1ccccc1Cl | inactive | inactive | inactive | inactive | – | inactive | inactive | inactive | inactive | inactive | inactive | inactive | inactive | inactive | inactive | – | inactive | – | – | –
CCCCO | inactive | inactive | inactive | inactive | inactive | inactive | – | inactive | inactive | inactive | inactive | inactive | inactive | inactive | inactive | inactive | inactive | – | – | –
c1ccc(C(O[C@H]2CCCN(CCc3ccc4c(c3)OCO4)C2)c2ccccc2)cc1 | inactive | – | – | inactive | – | – | inactive | inactive | inactive | inactive | inactive | inactive | inactive | inactive | inactive | inactive | inactive | inactive | – | inactive
O=S(c1cc(Cl)cc(Cl)c1O)c1cc(Cl)cc(Cl)c1O | 8.41 µM (active) | 3.35 µM (active) | – | – | – | inactive | inactive | inactive | inactive | inactive | inactive | – | inactive | inactive | – | – | inactive | inactive | – | inactive
Nc1c(CC(=O)O)cccc1C(=O)c1ccc(Br)cc1 | inactive | inactive | – | inactive | – | inactive | inactive | inactive | inactive | inactive | inactive | inactive | inactive | inactive | inactive | inactive | inactive | – | – | inactive
CCCn1cnc2c1c(=O)n(CCCCC(C)=O)c(=O)n2C | inactive | inactive | inactive | inactive | inactive | – | inactive | inactive | inactive | inactive | inactive | – | inactive | inactive | inactive | inactive | – | inactive | inactive | –
O=C1C(O)=C(O)C(=O)C(O)=C1O | – | inactive | inactive | inactive | inactive | inactive | inactive | inactive | inactive | inactive | inactive | inactive | – | inactive | – | inactive | inactive | inactive | inactive | inactive
NCC(=O)CCC(=O)O | inactive | inactive | inactive | inactive | – | – | inactive | inactive | inactive | inactive | inactive | inactive | inactive | inactive | inactive | – | inactive | inactive | inactive | –
O=P(O)(OCc1ccccc1)OCc1ccccc1 | inactive | inactive | – | inactive | – | – | inactive | – | inactive | inactive | inactive | inactive | inactive | inactive | inactive | inactive | inactive | – | – | –
CCN(CC)CCNc1ccc(CNC=O)c2sc3ccc(OC)cc3c(=O)c12 | 6.86 µM (active) | inactive | – | inactive | – | inactive | – | – | inactive | inactive | inactive | inactive | inactive | inactive | inactive | inactive | inactive | – | – | –
C=C(C)C(=O)OCCO | – | inactive | inactive | inactive | inactive | – | – | – | inactive | inactive | inactive | inactive | inactive | inactive | – | inactive | – | – | – | inactive
CCCCCCCCCc1ccc(OCCOCCO)cc1 | – | 29.8 µM (active) | 18.8 µM (active) | inactive | 10.6 µM (active) and 1.44 µM (active) | inactive | inactive | inactive | inactive | inactive | inactive | inactive | inactive | – | inactive | – | inactive | – | – | inactive
CC(=O)c1cccc([N+](=O)[O-])c1 | inactive | inactive | – | inactive | inactive | inactive | inactive | – | inactive | inactive | inactive | inactive | inactive | – | inactive | inactive | inactive | inactive | inactive | –
Cc1cccc(C)c1NC(=O)CN(CC(=O)O)CC(=O)O | – | inactive | inactive | inactive | inactive | – | inactive | – | inactive | inactive | inactive | inactive | inactive | inactive | inactive | inactive | inactive | inactive | inactive | inactive

From PubChem BioAssay (Tox21)
